GC-A act – GC-A stimulated cGMP production enhancers – HEK293 GC-A cells, cGMP TR-FRET, EC30 ANP, primary screen; 0% at EC30 ANP, 100% saturating ANP; activation, % at 10 µM; 370,000 compounds, 0.14% hits; AID 1671463, 2021; in the data active = activation above about 40%
PLC-gamma1 inh – PLC-gamma1 enzyme inhibitors, primary screen, biochemical, fluorescence, purified enzyme. 1-phosphatidylinositol 4,5-bisphosphate phosphodiesterase gamma-1 (Homo sapiens), P19174. fluorogenic substrate. inhibition, % at 12.2 µM. 370,000 compounds, 0.84% hits; in the data active = inhibition above about 9.5%
Target sequence (P19174 whole entry, looked up): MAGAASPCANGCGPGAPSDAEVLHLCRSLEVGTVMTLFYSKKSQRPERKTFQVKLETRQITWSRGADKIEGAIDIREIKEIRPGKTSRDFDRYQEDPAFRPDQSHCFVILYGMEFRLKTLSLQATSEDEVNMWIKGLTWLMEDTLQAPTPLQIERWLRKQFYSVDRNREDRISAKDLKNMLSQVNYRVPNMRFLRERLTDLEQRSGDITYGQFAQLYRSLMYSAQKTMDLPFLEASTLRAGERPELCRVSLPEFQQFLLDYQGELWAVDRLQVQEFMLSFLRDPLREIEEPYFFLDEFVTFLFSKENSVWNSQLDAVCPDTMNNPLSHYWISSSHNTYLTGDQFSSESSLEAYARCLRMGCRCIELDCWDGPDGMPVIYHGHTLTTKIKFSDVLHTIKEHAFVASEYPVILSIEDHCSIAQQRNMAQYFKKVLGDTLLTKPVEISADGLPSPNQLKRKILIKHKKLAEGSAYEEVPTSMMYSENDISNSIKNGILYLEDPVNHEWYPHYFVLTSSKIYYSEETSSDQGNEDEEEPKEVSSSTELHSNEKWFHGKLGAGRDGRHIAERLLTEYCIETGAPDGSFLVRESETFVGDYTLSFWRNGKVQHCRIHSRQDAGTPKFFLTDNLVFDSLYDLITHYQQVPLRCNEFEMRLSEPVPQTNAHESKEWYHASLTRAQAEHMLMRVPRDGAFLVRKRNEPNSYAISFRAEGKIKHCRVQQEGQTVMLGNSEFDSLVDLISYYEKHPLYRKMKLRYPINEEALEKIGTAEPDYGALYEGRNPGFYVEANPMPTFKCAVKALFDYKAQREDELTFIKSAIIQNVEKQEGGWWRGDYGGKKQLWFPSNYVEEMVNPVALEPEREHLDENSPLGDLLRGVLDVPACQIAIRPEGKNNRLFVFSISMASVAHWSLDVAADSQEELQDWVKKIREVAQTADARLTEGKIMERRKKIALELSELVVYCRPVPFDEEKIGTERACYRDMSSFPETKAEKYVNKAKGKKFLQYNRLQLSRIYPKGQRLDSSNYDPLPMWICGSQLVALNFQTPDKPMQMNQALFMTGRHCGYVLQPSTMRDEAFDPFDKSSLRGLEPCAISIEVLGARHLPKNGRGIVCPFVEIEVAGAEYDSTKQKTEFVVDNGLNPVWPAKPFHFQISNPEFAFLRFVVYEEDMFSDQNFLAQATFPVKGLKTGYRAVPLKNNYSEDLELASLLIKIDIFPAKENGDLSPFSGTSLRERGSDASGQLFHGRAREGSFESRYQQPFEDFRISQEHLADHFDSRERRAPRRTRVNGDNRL
Rce1 inh – yeast Rce1p protease inhibitors, primary screen, biochemical, fluorescence, cell-free homogeneous; yeast membranes, quenched prenylated peptide cleavage fluorescence; calls only; 290,000 compounds, 0.27% hits; AID 2563, 2010;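 active = fall in fluorescence gain of 50% or more versus controls, with final raw signal at or below 3038400; inconclusive = same 50% fall but final raw signal above 3038400; inactive = fall in fluorescence gain under 50%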
GC-B act – human GC-B receptor activators, primary screen, HEK293 GC-B cells, cGMP TR-FRET, EC30 CNP; 0% at EC30 CNP, 100% saturating CNP; 370,000 compounds, 0.11% hits; activation, % at 10 µM; Atrial natriuretic peptide receptor 2 (Homo sapiens), P20594;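 active = activation at 10 µM reaching about 35% in either raw or pattern-adjusted values, limit read from the data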
PLCb3 inh – human PLC-beta3 inhibitors, primary screen, biochemical, fluorescence | AID 720704, 2013 | 370,000 compounds, 0.18% hits | inhibition, % at 12.2 µM | Purified PLC-beta3, fluorogenic substrate | 1-phosphatidylinositol 4,5-bisphosphate phosphodiesterase beta-3 (Homo sapiens), Q01970; in the data active = inhibition above about 11%
PfM18AAP inh – PfM18AAP inhibitors, malaria aminopeptidase, primary screen, biochemical, QFRET, recombinant enzyme. M18 aspartyl aminopeptidase (Plasmodium falciparum 3D7). H-Glu-NHMec fluorogenic cleavage. inhibition, % at 7.35 µM. 290,000 compounds, 1.2% hits. AID 1822, 2009;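 active = inhibition above the campaign mean inhibition over all tested compounds plus 3 SD, cut at about 28% in these data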
Large screens that a line does not name were inactive. Hits are enriched below; roughly 2.2% of the tested compounds scored in any of these assays.

COC(C[C@H](O)C[C@H](O)[C@@H](C)OCc1ccccc1)OC	Rce1 inh active (no result: PfM18AAP inh)
CCCCOC(=O)CCN1C(=O)/C(=C/c2ccccc2)SC1=S	none (no result: Rce1 inh, PfM18AAP inh)
CCC(=O)Nc1cc(C(=O)OCC(=O)c2ccc(Cl)cc2Cl)ccc1C	GC-A act 56.6
CC1(C)CC2CC(C)(CN2S(=O)(=O)c2ccc(N)cc2)C1 (stereo not given)	Rce1 inh active
CCOc1ccc(S(=O)(=O)NC(C)(C)C)cc1-c1nc2c(C(C)(C)C)nn(C)c2c(=O)[nH]1	GC-A act 56.8, GC-B act 60.5
Cc1cccc(N2C(=O)CC(SC(=Nc3ccccc3)Nc3ccccc3)C2=O)c1 (stereo not given)	none
C=CCNc1cccc2c1S(=O)(=O)N[C@@H](C)CO2	none (no result: Rce1 inh, PfM18AAP inh)
COc1ccccc1-c1nnc2n1N=C(c1ccc(O)c(O)c1)CS2	PfM18AAP inh 69 (no result: GC-A act, PLC-gamma1 inh, GC-B act, PLCb3 inh)
Cc1ccc2sc(NNC(=O)c3cc(=O)c4ccccc4o3)nc2c1C	PfM18AAP inh 30
C[C@H](CO)N1C[C@H](C)[C@@H](CN(C)CC2CCCCC2)Oc2c(NS(=O)(=O)c3ccccc3)cccc2C1=O	PLCb3 inh 11 (no result: Rce1 inh, PfM18AAP inh)
CC(/C=N/NC(=O)CSc1nnc(SCc2ccc(C)cc2)s1)=C\c1ccco1	none (no result: Rce1 inh, PfM18AAP inh)
CCC(C)Nc1nc2c(c(=O)n(C)c(=O)n2C)n1Cc1cccc(C)c1 (stereo not given)	none
O=C(O)c1cc(-c2ccc(N3CCOCC3)cc2)nn1-c1ccc(F)cc1F	Rce1 inh active
CN1CCC(=C2c3ccccc3C(O)c3ccccc32)CC1 (stereo not given)	none
Cc1ccc(C)n1NC(=O)c1cccs1	none
S=c1[nH]nc(-c2ccco2)n1C1CCCCC1	none
CCOc1ccc(CCNC(=O)Cc2ccccc2)cc1OCC	none (no result: Rce1 inh, PfM18AAP inh)
O=C(N/N=C/c1ccncc1)c1cccc(S(=O)(=O)Nc2ccc(Cl)cc2)c1	PfM18AAP inh 32.6
C1CSC2(N1)C1CC3CC(C1)CC2C3 (stereo not given)	PLCb3 inh 12
CCOC(=O)C1=C(C)N=c2s/c(=C\c3ccc(OC(C)=O)cc3)c(=O)n2C1/C=C/c1ccccc1 (stereo not given)	none
Cc1ccc(C(NC(=O)N2CCOCC2)C(Cl)Cl)cc1F (stereo not given)	none
CCNC(=O)N(C)[C@H]1C[C@H]2c3[nH]c4c(-c5ccc6c(c5)OCO6)cccc4c3CCN2C(=O)[C@H]1[C@H](C)O	none (no result: Rce1 inh, PfM18AAP inh)
COC(=O)[C@]12C[C@H](CC(=O)NCc3ccc(OC)c(OC)c3)C(=O)N(Cc3cccc4ccccc34)C1=C[C@H](C1CCCC1)O[C@@H]2C	none (no result: Rce1 inh, PfM18AAP inh)
O=C(CN1CCN(c2ccc(F)cc2)CC1)Nc1ccccc1Br	PLC-gamma1 inh 17
COc1ccccc1-c1nnc(N)s1	Rce1 inh active
O=C(NCCCO)Nc1ccc2nc(-c3ccco3)c(-c3ccco3)nc2c1	none (no result: GC-A act, PLC-gamma1 inh, Rce1 inh, GC-B act, PLCb3 inh)
S=c1nc[nH]c2c1cnn2-c1ccccc1	Rce1 inh active
CC(=O)NCCNC(=O)C1Cc2c(-c3cccc(NC(C)=O)c3)ccnc2O1 (stereo not given)	none (no result: Rce1 inh, PfM18AAP inh)
Cc1ccccc1C(=O)N(C)[C@H]1C[C@H]2c3[nH]c4c(-c5ccccc5)cccc4c3CCN2C[C@H]1[C@H](C)O	none (no result: Rce1 inh, PfM18AAP inh)
CN1CCN(C(=O)C2=C[C@H](C3CC3)C[C@H](OCc3ccc(CO)cc3)O2)CC1	none (no result: PfM18AAP inh)
O=C1OCCN1C(=O)[C@H]1[C@H](c2ccc(F)cc2)C(c2ccc(F)cc2)=NN1c1ccc(Br)cc1	Rce1 inh active (no result: GC-A act, PLC-gamma1 inh, GC-B act, PLCb3 inh)
O=C(C(=O)c1ccc(O)c(O)c1)c1ccc(O)c(O)c1	none (no result: Rce1 inh, PfM18AAP inh)
Cc1oc2c(CN3CCOCC3)c(O)ccc2c(=O)c1-c1ccccc1	Rce1 inh active
Cc1nnc(SCC(=O)NNC(=O)COc2ccc(Cl)cc2)n1C	none
COc1cccc(-c2ccc(CC[C@H]3O[C@H]4CC[C@@H](CO)O[C@H]4C[C@H]3NC(=O)c3cnccn3)cc2)c1	none (no result: Rce1 inh, PfM18AAP inh)
CC1(C(=O)N2CCC(Oc3cccnc3)CC2)CC1	none (no result: Rce1 inh, PfM18AAP inh)
CCOC(=O)CSc1nnc(-c2ccccc2)o1	none
COc1ccccc1C1=NN(C2=NN=C(N)Cc3ncnn32)C(O)(C(F)(F)F)C1 (stereo not given)	Rce1 inh active (no result: GC-A act, GC-B act)
Cn1c(=S)c2[nH]c(SCCC(C)(C)C)nc2n(C)c1=O	GC-A act 44, GC-B act 50 (no result: Rce1 inh, PfM18AAP inh)
Cc1ccc(-c2csc3nc4c5ccccc5c(NCCCN(C)C)nn4c(=O)c23)cc1	Rce1 inh active
COc1cc(OC)cc(-c2ncc3ccccn23)c1	Rce1 inh active
Cc1cc(Cl)ccc1OCC(=O)n1cc(C(=O)c2cc(Cl)ccc2O)cn1	PfM18AAP inh 30 (no result: GC-A act, PLC-gamma1 inh, GC-B act, PLCb3 inh)
CN(C)c1cccc(/C=C2\CC3(OC(=O)C4CCCC4)CCCN2C3)c1 (stereo not given)	none (no result: Rce1 inh, PfM18AAP inh)
CCOc1ccc(NC(=O)CSc2nnc(-c3n[nH]c4c3CCC4)n2N)cc1	none (no result: Rce1 inh, PfM18AAP inh)
CC(C)NC(=O)c1cc2c(C(F)(F)F)nn(C)c2s1	none
CCOC(=O)CSc1nnc(-c2ccc(Cl)cc2Cl)o1	GC-A act 67
COc1ccc(-n2c(SCC(=O)Nc3cc(C)on3)nc3c([nH]c4ccccc43)c2=O)cc1	GC-A act 77
O=C(Cc1c[nH]c2ccccc12)Nc1ccc(Nc2cccnc2)c(-c2ccc(-c3ccccc3)cc2F)c1	none (no result: Rce1 inh, PfM18AAP inh)
O=C(NCC(c1ccccc1)c1ccccc1)[C@H](Cc1c[nH]c2ccccc12)NC1(C(=O)NC2CCCCC2)CCCCCC1	none (no result: Rce1 inh, PfM18AAP inh)
O=C(Nc1nc(-c2ccccn2)cs1)c1ccc([N+](=O)[O-])o1	Rce1 inh active
Cc1nc(C(=O)NNC(=O)c2ccc(Cl)cc2)cs1	none
CCCCn1c(-c2cccnc2)n[nH]c1=S	PfM18AAP inh 30
O=C(c1ccc(F)cc1Cl)N(Cc1ccccn1)CC1CCCO1 (stereo not given)	none (no result: Rce1 inh, PfM18AAP inh)
COC(=O)C1CN(CCc2ccccc2)CCS(=O)(=O)N1Cc1ccc(Cl)cc1 (stereo not given)	none (no result: Rce1 inh, PfM18AAP inh)
NC(CO)C(=O)NNCc1ccc(O)c(O)c1O (stereo not given)	PfM18AAP inh 29.0
Cc1ccc2[nH]c3nc(NN)nnc3c2c1	PfM18AAP inh 31
Cc1ccc2nc(Cl)c(C3CC(c4cccs4)=NN3C(=O)CCCC(=O)O)cc2c1 (stereo not given)	Rce1 inh active
